Several values for one entry are separate records, joined by “and”; a condition that tells them apart may be missing. Equal values may be shown once. More than one record can exist for a structure, and the calls need not agree. Activity calls are given as the source filed them. The calls were made as follows: active = hit-call score of the fitted dose curve at least 0.9, where 1 is the maximum; inactive = score below 0.9.

This note sets out measurements from PubChem BioAssay (EPA / NIEHS).

Read-out in assay [1]: Interleukin-8 (IL8), CXCL8 (gene 3576)
As to the kind of experiment: BSK_CASM3C_IL8: BioMAP Diversity Plus: CASM3C Assay for Interleukin-8 (IL8) Biomarker Activity (AID 2283042).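 Also: IL-8 protein level quantified by ELISA.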 The following applies: primary human coronary artery smooth muscle cells; actives raise or lower the signal.

Read-out in assay [2]: Human Leukocyte Antigen - DR isotype (HLADR), HLA-DRA (gene 3122)
Kind of assay: BSK_CASM3C_HLADR: BioMAP Diversity Plus: CASM3C Assay for Human Leukocyte Antigen - DR isotype (HLADR) Biomarker Activity (AID 2283043).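 Also: cell-surface HLA-DR protein level quantified by ELISA.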 The following applies: primary human coronary artery smooth muscle cells; actives raise or lower the signal.

Read-out in assay [3]: Macrophage colony-stimulating factor (MCSF), CSF1 (gene 1435)
Kind of assay: BSK_CASM3C_MCSF: BioMAP Diversity Plus: CASM3C Assay for Macrophage colony-stimulating factor (MCSF) Biomarker Activity (AID 2283044).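 Also: M-CSF protein amount quantified by ELISA after 24 h exposure.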 The following applies: primary human coronary artery smooth muscle cells; actives raise or lower the signal.

Read-out in assay [4]: Low-density lipoprotein receptor (LDLR), LDLR (gene 3949)
Kind of assay: BSK_CASM3C_LDLR: BioMAP Diversity Plus: CASM3C Assay for Low-density lipoprotein receptor (LDLR) Biomarker Activity (AID 2283045).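 Also: LDLR protein level on the cell surface quantified by ELISA.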 The following applies: primary human coronary artery smooth muscle cells; actives raise or lower the signal.

Read-out in assay [5]: Monocyte Chemoattractant Protein-1 (MCP1), CCL2 (gene 6347)
Kind of assay: BSK_CASM3C_MCP1: BioMAP Diversity Plus: CASM3C Assay for Monocyte Chemoattractant Protein-1 (MCP1) Biomarker Activity (AID 2283046).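 Also: MCP-1 level quantified by ELISA 24 h after dosing.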 The following applies: primary human coronary artery smooth muscle cells; actives raise or lower the signal.

Assay [6] is described as follows: BSK_CASM3C_Proliferation: Cell Proliferation Assessment in the BioMAP Diversity Plus: CASM3C Assay (AID 2283047).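 Also: sulforhodamine B total protein stain as relative cell number at 560 nm; sub-confluent cells exposed 48 h before staining; fitted both ways against DMSO so gain or loss of cell number.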 The following applies: primary human coronary artery smooth muscle cells.
Read-out in assay [7]: Monokine induced gamma interferon (MIG), CXCL9 (gene 4283)
Kind of assay: BSK_CASM3C_MIG: BioMAP Diversity Plus: CASM3C Assay for Monokine induced gamma interferon (MIG) Biomarker Activity (AID 2283048).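 Also: MIG protein level measured by ELISA.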 The following applies: primary human coronary artery smooth muscle cells; actives raise or lower the signal.

Read-out in assay [8]: serum amyloid A (SAA), SAA1 (gene 6288)
Kind of assay: BSK_CASM3C_SAA: BioMAP Diversity Plus: CASM3C Assay for serum amyloid A (SAA) Biomarker Activity (AID 2283049).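 Also: SAA protein level quantified by ELISA.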 The following applies: primary human coronary artery smooth muscle cells; actives raise or lower the signal.

Assay [9] can be described thus: BSK_CASM3C_SRB: Viability Assessment in the BioMAP Diversity Plus: CASM3C Assay (AID 2283050).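 Also: total protein by SRB staining as cytotoxicity measure in parallel cultures; cells exposed to compound for 24 h.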 The following applies: primary human coronary artery smooth muscle cells.
Read-out in assay [10]: Thrombomodulin, THBD (gene 7056)
Kind of assay: BSK_CASM3C_Thrombomodulin: BioMAP Diversity Plus: CASM3C Assay for Thrombomodulin Biomarker Activity (AID 2283051).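 Also: thrombomodulin protein level measured by ELISA 24 h after dosing.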 The following applies: primary human coronary artery smooth muscle cells; actives raise or lower the signal.

Read-out in assay [11]: Tissue Factor, F3 (gene 2152)
As to the kind of experiment: BSK_CASM3C_TissueFactor: BioMAP Diversity Plus: CASM3C Assay for Tissue Factor Biomarker Activity (AID 2283052).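 Also: cell surface tissue factor protein level read by ELISA.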 The following applies: primary human coronary artery smooth muscle cells; actives raise or lower the signal.

Read-out in assay [12]: Interferon-gamma inducible Protein 10 (IP10), CXCL10 (gene 3627)
As to the kind of experiment: BSK_hDFCGF_IP10: BioMAP Diversity Plus: hDFCGF Assay for Interferon-gamma inducible Protein 10 (IP10) Biomarker Activity (AID 2283053). The following applies: primary human foreskin fibroblasts; actives raise or lower the signal. The essentials: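 Primary foreskin fibroblasts, human; 24 h compound exposure; IP-10 by ELISA; bidirectional fit vs DMSO.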

Read-out in assay [13]: Urokinase-type plasminogen activator receptor (uPAR), PLAUR (gene 5329)
Kind of assay: BSK_CASM3C_uPAR: BioMAP Diversity Plus: CASM3C Assay for Urokinase-type plasminogen activator receptor (uPAR) Biomarker Activity (AID 2283054).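 Also: cell-surface uPAR protein level quantified by ELISA.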 The following applies: primary human coronary artery smooth muscle cells; actives raise or lower the signal.

Read-out in assay [14]: Vascular cell adhesion molecule 1 (VCAM1), VCAM1 (gene 7412)
Kind of assay: BSK_CASM3C_VCAM1: BioMAP Diversity Plus: CASM3C Assay for Vascular cell adhesion molecule 1 (VCAM1) Biomarker Activity (AID 2283055).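 Also: VCAM-1 protein level quantified by ELISA on the cells.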 The following applies: primary human coronary artery smooth muscle cells; actives raise or lower the signal.

Read-out in assay [15]: Collagen III, COL3A1 (gene 1281)
Kind of assay: BSK_hDFCGF_CollagenIII: BioMAP Diversity Plus: hDFCGF Assay for Collagen III Biomarker Activity (AID 2283056). The following applies: primary human foreskin fibroblasts; actives raise or lower the signal. The method, boiled down: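 Cells: human foreskin fibroblasts, primary. Dosing followed by 24 h incubation, then ELISA for collagen III. Both increases and decreases scored relative to DMSO.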

Read-out in assay [16]: Epidermal growth factor receptor (EGFR), EGFR (gene 1956)
As to the kind of experiment: BSK_hDFCGF_EGFR: BioMAP Diversity Plus: hDFCGF Assay for Epidermal growth factor receptor (EGFR) Biomarker Activity (AID 2283057). The following applies: primary human foreskin fibroblasts; actives raise or lower the signal. The essentials: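 hDFCGF system, primary human foreskin fibroblasts; compound 24 h; EGFR measured by ELISA; DMSO = negative control/baseline; bidirectional fitting.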

Read-out in assay [17]: Interleukin-8 (IL8), CXCL8 (gene 3576)
Kind of assay: BSK_hDFCGF_IL8: BioMAP Diversity Plus: hDFCGF Assay for Interleukin-8 (IL8) Biomarker Activity (AID 2283058). The following applies: primary human foreskin fibroblasts; actives raise or lower the signal. The essentials: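 IL-8 levels from compound-treated primary human fibroblasts were read by ELISA at 24 h, with DMSO serving as baseline for bidirectional fitting.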

Assay [18] in a line: BSK_hDFCGF_Proliferation: Cell Proliferation Assessment in the BioMAP Diversity Plus: hDFCGF Assay (AID 2283059).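 Also: curves fitted for both rise and fall of signal versus DMSO baseline.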 The following applies: primary human foreskin fibroblasts. The essentials: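 Total protein read at 560 nm after 0.1% SRB staining of TCA-fixed human skin fibroblasts, […]. Activity is fitted in both directions relative to DMSO as baseline.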

Read-out in assay [19]: Macrophage colony-stimulating factor (MCSF), CSF1 (gene 1435)
As to the kind of experiment: BSK_hDFCGF_MCSF: BioMAP Diversity Plus: hDFCGF Assay for Macrophage colony-stimulating factor (MCSF) Biomarker Activity (AID 2283060). The following applies: primary human foreskin fibroblasts; actives raise or lower the signal. The essentials: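 M-CSF levels, determined by ELISA, are taken at 24 h after dosing human skin fibroblasts. Responses in either direction are fitted with DMSO serving as the baseline.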

A short description of assay [20]: BSK_hDFCGF_SRB: Viability Assessment in the BioMAP Diversity Plus: hDFCGF Assay (AID 2283061).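 Also: cells exposed to compound for 24 h before the read.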 The following applies: primary human foreskin fibroblasts. The essentials: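 Cells were dosed with test chemical, cultured 24 h, fixed with 10% TCA, then stained with 0.1% SRB and read at 560 nm. The fibroblasts were human foreskin primary cells, and DMSO served as baseline.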

Turning to `O=C(NC(=O)c1c(F)cccc1F)Nc1cc(Cl)c(OC(F)(F)C(F)F)c(Cl)c1`, the outcome in assay [1], in assay [2], in assay [3], in [4], in assay [5] and in [6] was inactive. Besides, the result in assay [7], in assay [8], in assay [9], in assay [10], in [11] and in assay [12] was inactive. Further, the result in assay [13], in assay [14], in assay [15], in assay [16], in assay [17] and in [18] was inactive. In addition, the outcome in [19] and in [20] was inactive.

One may read the AC50 as the midpoint of the concentration-response curve, whichever way the signal moves. `CCNc1nc(NC(C)C)nc(SC)n1`: the outcome in assay [1], in [2], in [3], in assay [4], in assay [5] and in assay [6] was inactive. Also, the result in [7], in assay [8], in [9], in [10], in [11] and in [13] was inactive. Also, the outcome in assay [14], in [15], in assay [16], in assay [17], in assay [18] and in [19] was inactive. Moreover, the result in [20] was inactive. Besides, in [12], the concentration at half-maximal activity (AC50) is 30.4 µM (active).

With `Nn1cnnc1`, the outcome in assay [1], in assay [2], in [3], in assay [4], in assay [5] and in assay [6] was inactive. The outcome in [7], in [8], in assay [9], in assay [10], in [11] and in [12] was inactive. Further, the result in assay [13], in [14], in assay [15], in [16], in [17] and in assay [18] was inactive. For the same compound, the result in assay [20] was inactive.

As to `CCOCCOC(C)=O`, the result in assay [1], in [2], in assay [3], in assay [4], in [5] and in [6] was inactive. Further, the result in [7], in assay [8], in assay [9], in assay [10], in assay [11] and in [12] was inactive. Also, the result in [13], in assay [14], in assay [15], in [16], in assay [17] and in assay [18] was inactive. The result in assay [19] and in assay [20] was inactive.

In the case of `NS(=O)(=O)C(F)(F)C(F)(F)C(F)(F)C(F)(F)C(F)(F)C(F)(F)C(F)(F)C(F)(F)F`, the result in [1], in assay [2], in assay [3], in [4], in assay [5] and in assay [6] was inactive. Also, the result in assay [7], in assay [8], in assay [11], in [13], in assay [14] and in assay [16] was inactive. The AC50 is 26.2 µM (active) and 46.2 µM (active) in assay [2]; 31.3 µM (active) and 49 µM (active) in assay [3]; 44.3 µM (active) in [4]; 30 µM (active) in [5]; 54.4 µM (active) and 50.9 µM (active) in assay [6]; 39.8 µM (active) in assay [7]. Further, the AC50 in assay [8] was 46.8 µM (active); in [9], 31.8 µM (active) and 45.5 µM (active) and 49.3 µM (active); in assay [10], 26 µM (active) and 34.6 µM (active) and 37.3 µM (active); in assay [12], 20 µM (active) and 9.33 µM (active) and 8.26 µM (active); in assay [13], 46.6 µM (active) and 42.5 µM (active); in assay [14], 11.4 µM (active) and 16.7 µM (active). The AC50 in assay [15] is 12.6 µM (active) and 10.8 µM (active) and 9.02 µM (active); in assay [17] it was 37.5 µM (active) and 22.2 µM (active) and 34 µM (active); in assay [18], 12.2 µM (active) and 18.3 µM (active) and 19.5 µM (active); in [20], 26.9 µM (active) and 55 µM (active) and 47.2 µM (active).
